Inconclusive results are not listed. Activity calls are given as the source filed them. Unless noted, how the calls were made is not given here.
Experiments:
[1] = qHTS profiling of the MIPE4 collection as inhibitors of Plasmodium falciparum (3D7) proliferation (AID 743344);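 further: scaled between DMSO vehicle wells and 0.29 µM artemisinin as full inhibition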; settings: P. falciparum 3D7 in erythrocytes, SYBR Green DNA fluorescence, 72 h; at 28.5 µM unless noted
How it was run: (§1)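 Erythrocytes infected with P. falciparum (0.3% parasitemia, 2.5% hematocrit) incubated with compounds 72 h at 37 C, 5% CO2. Lysis with saponin/Triton buffer containing SYBR Green I, overnight at room temperature in the dark; DNA fluorescence (485/535 nm) normalised to 0.29 uM artemisinin and DMSO.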

[2] = qHTS profiling of the MIPE4 collection as inhibitors of Plasmodium falciparum (DD2) proliferation (AID 743345); settings: P. falciparum Dd2 in erythrocytes, SYBR Green DNA, 72 h; at 28.5 µM unless noted
How it was run: as §1

[3] = qHTS profiling of the MIPE4 collection as inhibitors of Plasmodium falciparum (DD2) proliferation (Rep 2) (AID 743346); settings: P. falciparum Dd2 in erythrocytes, SYBR Green DNA, 72 h; at 28.5 µM unless noted
How it was run: as §1

[4] = qHTS profiling of the MIPE4 collection as inhibitors of Plasmodium falciparum (HB3) proliferation (AID 743347);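 further: plate controls were DMSO vehicle wells for no effect and artemisinin wells for full effect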; settings: P. falciparum HB3 in erythrocytes, SYBR Green DNA, 72 h; at 28.5 µM unless noted
How it was run: as §1

[5] = High-throughput drug toxicity screening in the BPDCN cell line Gen2.2 (AID 1224824); settings: Gen2.2 BPDCN cells; at 45.8 µM (top of the series) unless noted;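 further: cells exposed to compounds for 48 h before reading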
How it was run: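 Readout is ATP luminescence from Gen2.2 cells after two days of drug exposure in serum-containing medium at 37 °C. Values express percent activity, with vehicle defining full signal and 9.2 uM bortezomib defining zero.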

[6] = High-throughput drug toxicity screening in the BPDCN cell line Cal-1 (AID 1224825); settings: Cal-1 BPDCN cell viability, qHTS; at 45.8 µM (top of the series) unless noted
How it was run: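 Cal-1 cells, 500 per well in phenol-red-free RPMI with 10% FBS, exposed to compounds for 48 hours at 37C, 5% CO2. Viability read by CellTiter-Glo luminescence; percent activity normalized to DMSO (100%) and 9.2 uM bortezomib final (0%).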

[7] = qHTS assay for measurement of the activity of small molecule inhibitors on Zika virus induced Caspase-3 activity in human iPSC derived neural progenitor cells (hNPCs) (AID 1224857; active means well fitted inhibition curve with a large enough effect; further: nearly all actives have a fitted effect of over 65% in size; further: potency means the concentration at half of the fitted maximal effect)
How it was run: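 Cells were plated at 350 per well and grown 16 to 20 hours. Compound pretreatment lasted one hour, after which ZIKV (2 FFU/cell) was added for 6 hours. Percent inhibition was normalized between uninfected and infected controls.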

[8] = qHTS assay for measurement of the activity of small molecule inhibitors on Zika virus induced Caspase-3 activity in human astrocytoma cells (AID 1224859; active means well fitted inhibition curve with a large enough effect;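 further: plate controls were ZIKV-infected untreated cells for no effect and uninfected cells for full effect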)
How it was run: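 Percent inhibition of virus-induced caspase-3/7 signal is calculated against uninfected and ZIKV-infected control cells. Cells are SNB-19, infected at 2 FFU/cell for 6 h after 1 h compound exposure.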

[9] = qHTS Screen of the MIPE 4.0 Collection Against Ewings Sarcoma (RDES) (AID 1259252; active means well fitted inhibition curve with a large enough effect; further: nearly all actives have a fitted effect of over 35% in size; further: potency means the concentration at half of the fitted maximal effect)
How it was run: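 Log-phase cells in RPMI with 5% FBS attached for 4 h, then received compounds as a titration for 48 h at 37C, 5% CO2. Viability was read by CellTiter-Glo luminescence and normalized to DMSO and no-cell wells.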

| SMILES | parasite growth, % of DMSO control [1] | parasite growth remaining, % of DMSO control (lower = more inhibition) [2] | parasite growth, % of control (lower = inhibition) [3] | growth, % of control [4] | cell viability, % of control (lower = more cytotoxic) [5] | viability (% of control) [6] | Potency [7] | Potency [8] | Potency [9] |
| --- | --- | --- | --- | --- | --- | --- | --- | --- | --- |
| CC=C(C(=CC)c1ccc(O)cc1)c1ccc(O)cc1 | 61.7% | 94.2% | 67.7% | 70.1% | 43.4% | 26.7% | inactive | inactive | 20.9 µM (active) |
| CN(C)c1ccccc1CN1CCCN(Cc2ccccc2N(C)C)C1c1ccncc1 | 17.2% | 9.84% | 11.1% | 12.9% | 13.5% | 29.7% | inactive | inactive | 20.9 µM (active) |
| CN1CC(=O)N2C(Cc3c([nH]c4ccccc34)[C@H]2c2ccc3c(c2)OCO3)C1=O (some centres undefined) | 14% | 17.5% | 23.9% | 11.5% | 110% | 85.7% | 3.72 µM (active) | inactive | inactive |
| O=C1Nc2ccc(I)cc2C1=Cc1cc(Br)c(O)c(Br)c1 | 20.7% | 30.6% | 32.9% | 17.7% | 562% | 106% | inactive | inactive | 18.7 µM (active) |
| CC1=C(CC(=O)O)c2cc(F)ccc2C1=Cc1ccc(S(C)=O)cc1 (centres undefined) | 79.1% | 91.5% | 64.2% | 52.4% | 6.5% | 7.86% | inactive | inactive | 1.18 µM (active) |
| O=C(Nc1cccc(C(F)(F)F)c1)Nc1cc(S(=O)(=O)NC2CC2)ccc1-c1ccsc1 | 52.8% | 82.2% | 51.8% | 78.9% | 316% | 68.8% | inactive | inactive | 20.9 µM (active) |
